Records with an inconclusive call do not appear. The source made the active and inactive calls. The calls were made as follows: active = hit-call score of the fitted dose curve at least 0.9, where 1 is the maximum; inconclusive = response in the unintended direction; inactive = score below 0.9.
Biological target: Androgen receptor (Homo sapiens) (UniProt P10275)
Experiment: ATG_AR_TRANS: Attagene TRANS-FACTORIAL HepG2 Assay for human Androgen Receptor (AR) (AID 2282973)
Conditions: HepG2 Attagene TRANS-FACTORIAL AR reporter transcription
Procedure, shortened: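 Transcriptional activity of an exogenous AR–Gal4 fusion read as GAL4-UAS reporter transcript levels in transfected human HepG2 cells after 24 h dosing. Detection via RT-PCR, 6-FAM labelling, HpaI digest and capillary electrophoresis; increase over DMSO baseline.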

Androgen receptor (Homo sapiens), sequence (P10275 whole entry, looked up): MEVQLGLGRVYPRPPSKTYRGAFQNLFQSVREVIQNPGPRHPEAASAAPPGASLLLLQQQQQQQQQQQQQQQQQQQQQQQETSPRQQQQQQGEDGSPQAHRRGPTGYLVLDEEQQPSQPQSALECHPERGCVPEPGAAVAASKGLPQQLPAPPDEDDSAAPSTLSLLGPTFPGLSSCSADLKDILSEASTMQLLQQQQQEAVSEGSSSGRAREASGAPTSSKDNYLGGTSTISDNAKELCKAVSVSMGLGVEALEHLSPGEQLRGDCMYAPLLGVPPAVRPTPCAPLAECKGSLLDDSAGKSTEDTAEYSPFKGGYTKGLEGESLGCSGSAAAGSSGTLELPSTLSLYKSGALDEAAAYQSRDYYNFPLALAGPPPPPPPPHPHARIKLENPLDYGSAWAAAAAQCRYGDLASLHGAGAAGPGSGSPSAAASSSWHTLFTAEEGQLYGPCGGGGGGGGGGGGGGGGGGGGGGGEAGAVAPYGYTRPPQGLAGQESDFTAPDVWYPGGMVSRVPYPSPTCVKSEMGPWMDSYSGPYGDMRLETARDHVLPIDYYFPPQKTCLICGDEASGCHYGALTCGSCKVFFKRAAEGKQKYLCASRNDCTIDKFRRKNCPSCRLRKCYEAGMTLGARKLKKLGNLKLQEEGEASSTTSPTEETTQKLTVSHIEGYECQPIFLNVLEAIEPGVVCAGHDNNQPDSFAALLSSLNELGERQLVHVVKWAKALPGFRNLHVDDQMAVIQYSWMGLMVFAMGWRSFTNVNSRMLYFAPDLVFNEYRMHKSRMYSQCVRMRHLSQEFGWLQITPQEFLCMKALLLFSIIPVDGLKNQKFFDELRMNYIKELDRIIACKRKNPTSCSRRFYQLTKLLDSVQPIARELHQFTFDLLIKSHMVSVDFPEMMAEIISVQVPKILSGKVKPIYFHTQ

Q: Which outcome does the source give for `OCCNCc1ccccc1` here?
A: inactive

Q: `FC(F)=C(F)C(F)(F)C(F)(F)C(F)(F)C(F)F` was tested. Which outcome did it give?
A: inactive

Q: `CC1CCC(C(C)C)C(O)C1` (centres undefined) was tested. Which outcome did it give?
A: inactive

Q: With `NCC(F)(F)C(F)(F)C(F)(F)C(F)(F)C(F)(F)C(F)(F)C(F)(F)F` as the compound, how does the outcome read?
A: inactive

Q: With `CCCCCCCC(OC)OC` as the compound, how does the outcome read?
A: inactive

Q: For `FC(F)(F)C1(F)C(F)(F)C(F)(F)C(F)(F)C1(F)F`, which outcome is on record?
A: inactive

Q: For `CC(=O)c1ccc(S(=O)(=O)NC(=O)NC2CCCCC2)cc1`, which outcome is on record?
A: inactive

Q: `Nc1cc(Cl)c(-c2cc(Cl)c(N)cc2Cl)cc1Cl` was tested. Which outcome did it give?
A: inactive

Q: With `CC1=Nc2ccc3ccccc3c2C1(C)C` as the compound, how does the outcome read?
A: inactive

Q: For `CCCCC[Si](OCC)(OCC)OCC`, which outcome is on record?
A: inactive

Q: With `Oc1cc2ccccc2c2ccccc12` as the compound, how does the outcome read?
A: inactive

Q: For `Cc1ccc(-c2cc(C(F)(F)F)nn2-c2ccc(S(N)(=O)=O)cc2)cc1`, which outcome is on record?
A: inactive

Q: For `COc1ccc(S(=O)(=O)N2C(=O)[C@@](c3ccccc3OC)(N3C[C@H](O)C[C@H]3C(=O)N(C)C)c3cc(Cl)ccc32)c(OC)c1`, which outcome is on record?
A: inactive

Q: With `O=Cc1ccccc1C=O` as the compound, how does the outcome read?
A: inactive

Q: For `CCN(CC)C(=S)SSC(=S)N(CC)CC`, which outcome is on record?
A: inactive

Q: How did the outcome turn out when `CCOc1cccc(-n2cc(C(=O)N3CCN(c4cc(C(=O)O)c5ccccc5c4)CC3)nc2-c2ccc(C)cc2)c1` was run?
A: inactive

Q: For `Cc1nc(-c2ccc3c(c2)CCN(CCC2CCC(NC(=O)/C=C/c4ccc(F)cc4)CC2)CC3)no1` (centres undefined), which outcome is on record?
A: inactive

Q: For `CCCCCCCCCCCCc1ccccc1S(=O)(=O)O`, which outcome is on record?
A: inactive

Q: How did the outcome turn out when `COc1ccc2c(c1)c(CC(=O)O)c(C)n2C(=O)c1ccc(Cl)cc1` was run?
A: inactive

Q: With `CCCCCCCCCCCCCCCCOS(=O)(=O)O` as the compound, how does the outcome read?
A: inactive

Q: `Oc1ccc2ccccc2c1` was tested. Which outcome did it give?
A: inactive

Q: Which outcome does the source give for `c1ccc2[nH]c(-c3cscn3)nc2c1` here?
A: inactive

Q: How did the outcome turn out when `CCC(C)N(C)C(=O)c1cc2ccccc2c(-c2ccccc2Cl)n1` (centres undefined) was run?
A: inactive

Q: With `Oc1ccc2c(c1)-c1ccccc1C2` as the compound, how does the outcome read?
A: inactive

Q: With `C[C@]12CC[C@@H]3c4ccc(O)cc4C[C@@H](CCCCCCCCCS(=O)CCCC(F)(F)C(F)(F)F)[C@H]3[C@@H]1CC[C@@H]2O` (some centres undefined) as the compound, how does the outcome read?
A: inactive

Q: How did the outcome turn out when `O=C(O)Cn1c(=O)n(Cc2ccc(Br)cc2F)c(=O)c2ccc(Cl)cc21` was run?
A: inactive

Q: `Cc1cccc([N+](=O)[O-])c1C` was tested. Which outcome did it give?
A: inactive

Q: For `Cc1c2ccccc2c(C)c2c1ccc1ccccc12`, which outcome is on record?
A: inactive

Q: For `CN(C)c1ccc(C(=C2C=CC(=[N+](C)C)C=C2)c2ccc(N(C)C)cc2)cc1`, which outcome is on record?
A: inactive

Q: Which outcome does the source give for `COCCOC[C@H](CC1(C(=O)NC2CCC(C(=O)O)CC2)CCCC1)C(=O)Oc1ccc2c(c1)CCC2` (some centres undefined) here?
A: inactive

Q: With `Fc1ccccc1[C@@H](F)COC1CCC(Nc2ncnc3[nH]ncc23)CC1` (some centres undefined) as the compound, how does the outcome read?
A: inactive

Q: `CCCCCC(=O)O` was tested. Which outcome did it give?
A: inactive

Q: With `CN(C)c1ccc(N=NS(=O)(=O)O)cc1` as the compound, how does the outcome read?
A: inactive

Q: For `CCCCCCCCCC(=O)O`, which outcome is on record?
A: inactive

Q: Which outcome does the source give for `Cc1cc(CCN2CCN(c3nsc4ccccc34)CC2)cc2c1NC(=O)CC2(C)C` here?
A: inactive

Q: For `O=C(c1ccccc1)c1ccccc1`, which outcome is on record?
A: inactive

Q: With `Nc1cccc2c(N)cccc12` as the compound, how does the outcome read?
A: inactive

Q: For `O=C(c1ccc(O)cc1O)c1ccc(O)cc1O`, which outcome is on record?
A: inactive

Q: How did the outcome turn out when `CC[C@H](c1ccc(O)cc1)[C@@H](CC)c1ccc(O)cc1` was run?
A: inactive

Q: How did the outcome turn out when `CSc1ccc(Oc2ccc(S(N)(=O)=O)cc2CN(C)C)cc1C` was run?
A: inactive

Q: How did the outcome turn out when `CCCCOC(=O)c1ccc(O)cc1` was run?
A: inactive

Q: With `O=C(O)c1ccccc1C(=O)OCc1ccccc1` as the compound, how does the outcome read?
A: inactive

Q: Which outcome does the source give for `COCC(C)OCC(C)OCC(C)O` (centres undefined) here?
A: inactive

Q: With `CCCN(C1CCN(C(=O)C2CCNCC2)CC1)[C@@H]1CCc2ccc(OC)cc2C1` as the compound, how does the outcome read?
A: inactive

Q: How did the outcome turn out when `CCCOc1sc(C(=O)N2CCC(c3cc(CN)ccc3F)CC2)c(C)c1Br` was run?
A: inactive

Q: Which outcome does the source give for `CCCCCCCCN(C)CCCCCCCC` here?
A: inactive

Q: Which outcome does the source give for `COc1cc(C(=O)NC2CCN(C)CC2)ccc1Nc1ncc2c(n1)N(C1CCCC1)CC(F)(F)C(=O)N2C` here?
A: inactive

Q: `CCOc1ccc2c(c1)C(C)=CC(C)(C)N2` was tested. Which outcome did it give?
A: inactive

Q: Which outcome does the source give for `Cc1cc(NC(=O)C(=O)O)cc(C)c1Oc1ccc(O)c2c1CCC2` here?
A: inactive
